# Measured values from PMC4552634, “A New Set of Chemical Starting Points with Plasmodium falciparum Transmission-Blocking Potential for Antimalarial Drug Discovery” (PLoS ONE, 2015).
# Among all 13,000 compounds or so, about 3,200 (25%) showed an effect of 50% or more. This is one part of the list.
# Test system: P. falciparum stage V gametocytes
# Set-up: BacTiter-Glo ATP luminescence viability of purified stage V gametocytes in 384-well plates, per cent inhibition versus DMSO
# Settings: 48 h, 5 µM; inhibitor
row,SMILES,% Inhibition
1,COc1ccc2[nH]cc(C3=CCN(CC4CC4C(=O)c4ccccc4)CC3)c2n1 (stereo not drawn) [TCMDC-136871],-1.485%
2,CC1CCN(CC[C@H]2CCCN2S(=O)(=O)c2cccc(NC(=O)c3cc4ccccc4s3)c2)CC1 [TCMDC-141077],-68%
3,Cc1cccc2[nH]c(-c3ccc(-c4cccc(NC(=O)NCc5ccc(F)cc5)c4)cc3)nc12 [TCMDC-133303],-66.9%
4,Cc1cccc2nc(-c3ccc(-c4ccc(CN5CCC(C(N)=O)CC5)cc4)cc3)[nH]c12.O=C(O)C(F)(F)F [TCMDC-132688],10.12%
5,COc1cccc(Nc2nc(C)cc(NC3CCCC3)n2)c1 [TCMDC-133464],31.06%
6,Oc1c(C(Nc2ccccn2)c2ccc(Cl)cc2Cl)ccc2cccnc12 (stereo not drawn) [TCMDC-125559],98.53%
7,O=C(O)C(F)(F)F.c1ccc(-n2ncc(CNCc3ccc(-c4cccc(-c5nc6ccccc6[nH]5)c4)cc3)n2)cc1 [TCMDC-132564],-40.42%
8,Cc1cc2cc(/C=C/C(=O)NC3CCC(CCN4CCc5ccc(C#N)cc5CC4)CC3)ccc2[nH]1 (stereo not drawn) [TCMDC-139673],-19.51%
9,Cc1[nH]c(C)c(-c2ccc(Oc3ccc(Cl)cc3Cl)cc2)c(=O)c1Br [TCMDC-137533],62.65%
10,Cc1cccc2[nH]c(-c3cccc(-c4ccc(NC(=O)Cc5ccccn5)cc4)c3)nc12 [TCMDC-132178],-17.95%
11,CCN(CC)c1ccccc1CNC(=O)c1cc(Cl)c(N)cc1OC [TCMDC-131416],17.92%
12,O=C(NCCCCN1CCN(CC=Cc2ccccc2)CC1)c1ccc(NC(=O)c2cc(Cl)cc(Cl)c2)cc1 [TCMDC-138216],-21.85%
13,C=CCC1OC(=O)c2cc(OC)cc(OC)c21 (stereo not drawn) [TCMDC-138677],106%
14,CCCCCCNC(=O)C1Cc2c([nH]c3ccc(F)cc23)C2(CCN(Cc3ccccc3)CC2)N1 (stereo not drawn) [TCMDC-141303],21.59%
15,C=CCc1cc(OC)ccc1OCCCOc1c(C)nc(N)nc1N [TCMDC-131358],1.5%
16,COc1ccc2nc(NC3=NC(c4ccccn4)(c4ccccn4)C(=O)N3C)[nH]c2c1 [TCMDC-139288],10.34%
17,O=c1cc(NC[C@H]2CCC[C@@H]2NCc2cc(Br)cc(Br)c2)[nH]c2ccccc12 [TCMDC-139655],-0.8474%
18,COc1ccc(Nc2nc(N/N=C/c3ccc(-c4ccc([N+](=O)[O-])cc4)o3)nc(Nc3ccccc3)n2)cc1 [TCMDC-124187],17.9%
19,CC(C)(C)c1ccc(NC(=O)c2cccc(CN3CCCN(Cc4ccsc4)CC3)c2)cc1 [TCMDC-135992],-46.34%
20,COc1cccc(NC(=O)c2cc(Br)cc(N3CCN(c4ccncc4)CC3)c2)c1 [TCMDC-135146],1.077%
21,CNc1cc(-c2ccc3ccnc(N)c3c2)nc(N)n1.O=CO [TCMDC-136539],29.83%

row,SMILES,% Inhibition
1,OCc1c(Cl)cc(Cl)cc1CNCCCNc1nc2ccccc2[nH]1 [TCMDC-140012],-23.66%
2,CCCCCOc1ccc(N2C(N)=NC(N)=NC2(C)C)cc1 [TCMDC-137711],13.1%
3,Cc1ccc2cc(NCCCCCCCCON3C(N)=NC(N)=NC34CCCCC4)ccc2n1 [TCMDC-140362],9.593%
4,O=C(Nc1cccc(CN2CCCN(Cc3ccc4c(c3)OCO4)CC2)c1)c1ccc(-c2ccccc2)cc1 [TCMDC-134593],-55.86%
5,N#CCCN1CCN(Cc2cccc(-c3ccc(-c4nc5ccccc5[nH]4)cc3)c2)CC1 [TCMDC-133852],-22.87%
6,Cc1ccc2nc(C)n(C3CCN(C(=O)Cc4ccccc4C)CC3)c2c1 [TCMDC-124795],76.45%
7,O=C(Nc1cccc(-c2csc(-c3nc4ccccc4[nH]3)c2)c1)c1ccoc1 [TCMDC-132404],1.607%
8,Cc1cccc2nc(-c3ccc(-c4cccc(CNCCN5CCNCC5)c4)cc3)[nH]c12 [TCMDC-132867],101.3%
9,Cc1ccc(C)c2sc(N(CCCn3ccnc3)C(=O)c3ccco3)nc12 [TCMDC-124924],13.91%
10,Cc1cc(O)cc2c(C3CCN(CC4CCN(C(=O)/C=C/c5ccc(Cl)c(Cl)c5)CC4)CC3)c[nH]c12 [TCMDC-140065],-70.17%
11,CC(C)COc1cc(C(=O)Nc2cnc3ccccc3c2)ccc1[N+](=O)[O-] [TCMDC-139142],13.84%
12,N#Cc1ccc(-c2cnc3ccc(NCCc4cccnc4)nn23)cc1 [TCMDC-136679],23.92%
13,O=C(NC1CCN(c2ccnc3cc(Cl)ccc23)C1)c1ccc(F)cc1F (stereo not drawn) [TCMDC-133659],10.53%
14,Cc1cc(N[C@@H](Cc2ccccc2)C(=O)NCc2cccs2)nc(NCCc2ccccn2)n1 [TCMDC-134747],121.6%
15,COC(=O)c1ccc(CC(C)NCC(O)c2cccc(C(F)(F)F)c2)c(Cl)c1 (stereo not drawn) [TCMDC-131468],4.686%
16,CC(CN(C)C)C(=O)Nc1cccc(-c2cccc(-c3nc4ccc(F)cc4[nH]3)c2)c1 (stereo not drawn) [TCMDC-137104],-36.15%
17,COc1ccc(-c2cccc(NC(=O)c3cccc(F)c3)c2)cc1CN1CCCN(C)CC1 [TCMDC-132619],89.96%
18,CCNc1cc(C(=O)N[C@@H](Cc2ccccc2)[C@H](O)CNC2(CC)CCCCC2)cc(N2CCCCS2(=O)=O)c1 [TCMDC-135209],82.14%
19,Cc1nc(SCC(=O)N2CCCC2=O)c2c(C)c(C)sc2n1 [TCMDC-123558],5.306%
20,CN(C)Cc1ccc(-c2ccc3c(Nc4ccc(Cl)cc4F)ccnc3c2)o1 [TCMDC-138389],51.2%
21,CCOC(=O)C1CCN(CCOc2cc(NC(=O)/C=C/c3ccccc3Cl)ccc2Br)CC1 [TCMDC-140963],-16.5%

row,SMILES,% Inhibition
1,CC1CN(c2cnn(Cc3ccc(NC(=O)Nc4cccc(C(F)(F)F)c4)cc3)c(=O)c2Cl)CC(C)N1 (stereo not drawn) [TCMDC-141938],-19.52%
2,Cc1cc(C2CCN(CCCCNC(=O)c3ccc(-c4ccc(C#N)cc4)cc3)CC2)c(C)cc1O [TCMDC-138817],-58.22%
3,NC1=NC(c2ccccc2)(c2ccccc2)C(=O)N1Cc1ccc(-c2cccnc2)cc1 [TCMDC-136999],-17.43%
4,Cc1[nH]c(C)c(-c2ccc(Oc3cccc(OC(F)(F)F)c3)cc2)c(=O)c1Cl [TCMDC-137389],30.57%
5,COc1ccc(CN(C)Cc2ccc(NC(=O)c3cccc4c(=O)c5cccc(C)c5[nH]c34)cc2)cc1OC [TCMDC-131852],2.818%
6,O=c1cc(NCCCNC2CCc3ccc(Cl)cc32)[nH]c2ccccc12 (stereo not drawn) [TCMDC-139365],84.72%
7,CCC(C)NC(=O)Nc1ccc(-c2cccc(-c3nc4ccc(C(F)(F)F)cc4[nH]3)c2)cc1 (stereo not drawn) [TCMDC-133240],1.328%
8,CC(C)N=C(N)NN=Cc1ccc(Cl)c(Cl)c1 [TCMDC-138131],-38.45%
9,O=C1CSc2ccc(CNC3CCN(CCc4c(Cl)cnc5ccc(F)cc45)CC3)nc2N1 [TCMDC-141960],55.74%
10,COc1cc(CNC[C@@H](O)[C@H](Cc2ccccc2)NC(=O)c2cc(OC(C)C)cc(N3CCCS3(=O)=O)c2)cc(OC)c1 [TCMDC-134559],3.73%
11,CCCCN(CCCC)CCCN(CCCN(CCCC)CCCC)c1cc(C)nc(Nc2ccc3cc(Br)ccc3c2)n1 [TCMDC-138005],117%
12,COCCNCc1ccc(-c2ccccc2CNC2CCN(Cc3ccccc3)CC2)cc1 [TCMDC-140471],43.38%
13,COc1ccc2oc(=O)c(C#N)c(O)c2c1 [TCMDC-131398],-8.165%
14,CN1C(=C2SC(=Nc3ccc4ncccc4c3)N(Cc3ccccc3)C2=O)Sc2ccc(Cl)cc21 [TCMDC-124118],3.008%
15,COC(=O)c1ccc2nc(-c3cc(OC)c(O)c(C(=O)NC4CCN(Cc5ccccc5)CC4)c3)[nH]c2c1 [TCMDC-140427],6.107%
16,COc1ccc(CNc2nc(NCc3ccc(C(F)(F)F)cc3)c3cc(OC)c(OC)cc3n2)cc1OC [TCMDC-132016],104.7%
17,CN(Cc1cccc(C#N)c1)C1CCN(c2cc(NC(=O)c3cccc(F)c3)ccn2)CC1 [TCMDC-134972],21.14%
18,C=CCOC(=O)N1CCC(CNCc2cccc(-c3ccc(-c4nc5ccccc5[nH]4)s3)c2)C1.O=C(O)C(F)(F)F (stereo not drawn) [TCMDC-133036],38.09%
19,Cc1nc(-c2ccc(-c3ccc(C(=O)Nc4ccc(Cl)c(N5CCN(C)CC5)c4)cc3)c(C)c2)no1 [TCMDC-131979],-60.2%
20,CN(C)c1cccc2c(S(=O)(=O)Nc3cccc(CCN4CCC(N5CCCCC5)CC4)c3)cccc12 [TCMDC-134066],76.83%
21,CC(C)(C)OC(=O)[C@H](CC(N)=O)NC(=O)c1ccc(-c2ccc(-c3nc4cc(C(F)(F)F)ccc4[nH]3)s2)cc1 [TCMDC-132340],-23.75%
